Source: PubChem BioAssay
PNC assembly inh – inhibitors of perinucleolar compartment assembly; actives 3.1% (n = 140,000); activity change (PNC), negative = inhibition, % at 10 µM; PC3M PTB-GFP, PNC prevalence imaging, 16 h; stronger effect = lower value;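 active = readout at or below -70, meaning at least 70% loss of cells showing the perinucleolar compartment, a nuclear body marking cancer cells; inconclusive = readout between -30 and a set limit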
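Compounds are pinned in duplicate onto adhered PC3M cells stably expressing GFP-tagged PTB and incubated 16 h at 37 C. Cells are then fixed, nuclei stained with Hoechst, and PNC-positive cells counted.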
IMPase inh – cell-permeable inhibitors of inositol monophosphatase (IMPase); P97697; CHO-M1 cells, IP1 accumulation, HTRF TR-FRET ratio; inhibition (IP1 accumulation), % at 46.1 µM; 120,000 tested, under 10 active; AID 901; active = well fitted curve in the direction sought with a large enough effect in the signal ratio, not every such curve was filed as active; inconclusive = small, poorly fitted or top-dose-only effect, or a change in a side signal; inactive = no such curve, though single readings can be large or run the other way; the % refers to the signal ratio;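 also: cells stimulated with carbachol in lithium chloride buffer; higher means more IMPase inhibition seen as more IP1 and lower FRET ratio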
Target sequence (P97697 whole entry, looked up): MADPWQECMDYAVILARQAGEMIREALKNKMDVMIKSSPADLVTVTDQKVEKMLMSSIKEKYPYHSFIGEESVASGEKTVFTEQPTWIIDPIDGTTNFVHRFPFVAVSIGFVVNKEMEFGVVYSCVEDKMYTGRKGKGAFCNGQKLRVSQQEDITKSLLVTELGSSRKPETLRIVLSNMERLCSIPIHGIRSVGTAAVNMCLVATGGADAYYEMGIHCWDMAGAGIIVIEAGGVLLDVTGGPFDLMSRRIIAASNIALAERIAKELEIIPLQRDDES
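Carbachol-driven Gq signalling in CHO-M1 cells (2000/well) generates IP1. Compounds that block IMPase raise IP1 and so reduce the FRET signal from Eu-anti-IP1 and d2-IP1 after a 10 min room-temperature lysis.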
LMNA splice mod – modulators of lamin A splicing. AID 1487. actives 0.01% (n = 200,000). Potency, µM (doses to about 46.1 µM), actives largely listed as inhibitors. HeLa LMNA splicing GFP/RFP minigene ratio, 48 h; active = well fitted inhibition curve with a large enough effect in the signal ratio, with a control signal flat, not every such curve was filed as active; inconclusive = small, poorly fitted or top-dose-only effect, or effect the other way, or a change in a side signal; the % refers to the signal ratio
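S3 HeLa stable clones carrying a lamin A-EGFP splicing minigene plus DsRed2 were seeded at 600 cells/well in Opti-MEM with 2% FBS, pin-dosed and incubated 48 h at 37°C. Acumen cytometry (488 nm) gave the GFP/RFP total-intensity ratio.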
Hits are given with their value; i = inactive; ? = inconclusive; nt = not tested or not shown; [ ] = remark or other dose. The sample as a whole holds a higher share of hits than the screen did.

SMILES	PNC assembly inh	IMPase inh	LMNA splice mod
CCOCCc1nn2c(=O)cc(COC(=O)COc3ccccc3Cl)nc2s1	nt	nt	i
CCOc1ccc(-c2nnc3n2N=C(c2ccc(OC)cc2)CS3)cc1	i	i	i
CCOC(=O)c1c(C)oc2nc(C)nc(NCC3CCN(Cc4ccc(C)cc4)CC3)c12	nt	nt	i
CCOc1ccccc1C1C2CCCCC2(O)CCN1C(=O)c1cccs1 (stereo not given)	i	i	i
Cc1cccc(-n2c(=O)[nH]c3c(C(N)=O)nc(C(C)C)nc32)c1	-100	i	i
Cc1cccn2c(/C=N/OCc3cccc(F)c3)c(-c3ccc(Cl)cc3)nc12	i	i	i
O=c1ccc2cc(S(=O)(=O)Nc3ccc(OC(F)(F)F)cc3)ccc2[nH]1	nt	nt	i
CC(=O)c1ccc(NC(=O)C2CCN(S(=O)(=O)c3ccc4c(c3)CCCN4C(=O)C3CCC3)CC2)cc1	nt	nt	i
O=C(NCc1ccc(C(F)(F)F)cc1)C12CN(Cc3ccccc3)CC1C(c1cccc([N+](=O)[O-])c1)=NO2 (stereo not given)	i	i	i
COc1cccc(-c2cc(C(=O)N3C(C)CCCC3C)no2)c1 (stereo not given)	-91	i	i
CC(=O)Nc1ccc(S(=O)(=O)Nc2nc(CN3CCOCC3)nc3sc4c(c23)CCCC4)cc1	i	i	i
Cc1ccc(Cn2c(/C=C/c3ccco3)nc3ccccc32)cc1	i	i	i
COc1ccc2nc(SCC(=O)Nc3c(C)cccc3C)[nH]c2c1	i	i	i
COCCNc1ncnc2ccc(-c3ccoc3)cc12	nt	nt	i
CCOc1ccccc1OCC(=O)Nc1ccc(S(=O)(=O)N(C)C)cc1	-86	i	i
Cc1cc(C)cc(NCc2nnc3n2CCCCC3)c1	nt	nt	i
Cn1cc(S(=O)(=O)c2ccccc2)c(=O)c2cc(F)c(N3CCCCCC3)cc21	nt	nt	i
CCc1ccc2nc(Nc3ccc(OC)cc3OC)c(C#N)cc2c1	nt	nt	i
COC(=O)CCN(C(=O)c1c(C)oc2ncnc(N3CCOCC3)c12)c1ccccc1	nt	nt	i
N#CC(c1ccccn1)(c1ncc(C(F)(F)F)cc1Cl)N1CCOCC1 (stereo not given)	-100.5	i	i
CCOC(=O)c1c(C)[nH]c(C(=O)N/N=C/c2ccc(Br)cc2)c1C	-113	i	?
CC(C)n1cnc(S(=O)(=O)N2CCCC(C(=O)NCc3ccccc3Cl)C2)c1 (stereo not given)	nt	nt	i
CN1C(=O)CC(C(=O)O)SC1=Nc1cc(Cl)cc(Cl)c1 (stereo not given)	-87	nt	?
C/C=C/c1ccc(OCCCCOc2ccccc2F)c(OC)c1	-125.2	nt	i
Clc1ccc(Cl)c(OCCCCNCc2ccccc2)c1	i	nt	?
SMILES	PNC assembly inh	IMPase inh	LMNA splice mod
CCOc1cccc(OCCn2cnc3ccccc3c2=O)c1	-91	nt	?
CCC/C=N/NC(=O)c1[nH]c2c([N+](=O)[O-])cccc2c1C	-113	i	?
COc1ccc(-c2cc(C(=O)Oc3ccc(C#N)cc3)no2)cc1	nt	nt	i
Nc1nc(SCC(=O)Nc2cccc(Oc3ccccc3)c2)n[nH]1	i	nt	?
O=C(COc1ccccc1)N1CCc2ccccc21	-82	nt	?
CCCC(=O)Nc1cccc(-c2nc3ccccc3o2)c1	-106.5	i	i
CCNC(=O)c1sc(=S)n(-c2ccc(C)cc2)c1N	i	i	i
CC(C)(C)NCCOCCOc1ccccc1-c1ccccc1	-106	i	i
O=C(NCCc1ccc(Cl)cc1)C1(c2cccs2)CCOCC1	nt	nt	i
CCc1ccc(N2C(=O)CS(=O)(=O)C23C(=O)N(Cc2ccccc2F)c2ccccc23)cc1 (stereo not given)	nt	nt	i
CC(=O)C1CCN(Cc2ccccc2)CC1	i	i	i
COc1ccc(-c2nc3cnc(N4CCOCC4)nc3n(C[C@H]3CCCO3)c2=O)cc1	nt	nt	i
CNc1nc(CCN2C(=O)c3ccccc3C2=O)cs1	i	i	i
O=C1c2ccccc2C(=O)C12OC2c1ccc(Cl)cc1 (stereo not given)	i	nt	?
COC(=O)C1=C(C)OC(N)=C(C#N)C1c1ccco1 (stereo not given)	?	?	i
NS(=O)(=O)c1ccc(-n2cccc2C=O)cc1	nt	nt	i
CCOc1cc(C(=O)N(C)c2ccccc2)cc(OCC)c1OCC	i	i	i
Nc1nc(SCC(=O)Nc2ccccc2Sc2ccccc2)n[nH]1	-111	i	?
CCCOC(=O)c1c(NC(=O)CCCn2nc([N+](=O)[O-])cc2C)sc(C(=O)OC)c1C	-119	i	i
